FAS TE block = inhibitors of human fatty acid synthase thioesterase domain; P49327; recombinant FAS-TE, OMFH fluorogenic substrate, fluorescence endpoint; inhibition, % at 15 µM; actives 0.67% (n = 360,000);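 active = compounds whose normalised, plate-corrected inhibition of enzyme fluorescence in the single-dose primary screen is 50% or more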;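 also: 0% = DMSO with enzyme and 100% = substrate without enzyme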
sPLA2-III inh = Blocks human group III sPLA2 activity | Q9NZ20 | QFRET BODIPY PC-A2 liposome hydrolysis, fluorescence | inhibition, % at 12.2 µM | actives 0.56% (n = 370,000);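 active = inhibition above mean plus 3 SD of compounds lying within the high and low control bounds, cut at about 19% in these data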;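 also: 0% = median of test compound wells and 100% = no enzyme DMSO wells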
NR3A LBD binder = NR3A (human) ligand-binding domain modulation; AID 1259313; actives 2.5% (n = 340,000); Tm shift relative to glycine control, % at 25 µM; NR3A LBD differential scanning fluorimetry, Tm shift; 0% = protein alone, 100% = glycine-bound protein;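 active = melting temperature shift of at least 10% of the positive control shift, at one fixed dose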
ADAM10 inh = ADAM10 inhibition, QFRET primary screen | O14672 | recombinant ADAM10, EDANS/DABCYL FRET peptide cleavage, 3 h | inhibition, % at 7 µM | actives 0.62% (n = 370,000) | AID 720582;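 active = inhibition above a per-campaign cutoff equal to the mean of compounds falling between control-based bounds plus 3 SD, cut at about 20% in these data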;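 also: 0% = DMSO wells while the 100% control is not disclosed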
ADAM17 inh = inhibitors of human ADAM17; P78536; recombinant ADAM17, EDANS/DABCYL FRET peptide cleavage; inhibition, % at 6.95 µM; actives 0.83% (n = 370,000);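 active = inhibition above the mean of compounds lying between control limits plus 3 SD, set per campaign, cut at about 8.5% in these data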;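 also: 0% = DMSO-only wells as the low control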
Target sequence (P78536 215-824 limits assumed): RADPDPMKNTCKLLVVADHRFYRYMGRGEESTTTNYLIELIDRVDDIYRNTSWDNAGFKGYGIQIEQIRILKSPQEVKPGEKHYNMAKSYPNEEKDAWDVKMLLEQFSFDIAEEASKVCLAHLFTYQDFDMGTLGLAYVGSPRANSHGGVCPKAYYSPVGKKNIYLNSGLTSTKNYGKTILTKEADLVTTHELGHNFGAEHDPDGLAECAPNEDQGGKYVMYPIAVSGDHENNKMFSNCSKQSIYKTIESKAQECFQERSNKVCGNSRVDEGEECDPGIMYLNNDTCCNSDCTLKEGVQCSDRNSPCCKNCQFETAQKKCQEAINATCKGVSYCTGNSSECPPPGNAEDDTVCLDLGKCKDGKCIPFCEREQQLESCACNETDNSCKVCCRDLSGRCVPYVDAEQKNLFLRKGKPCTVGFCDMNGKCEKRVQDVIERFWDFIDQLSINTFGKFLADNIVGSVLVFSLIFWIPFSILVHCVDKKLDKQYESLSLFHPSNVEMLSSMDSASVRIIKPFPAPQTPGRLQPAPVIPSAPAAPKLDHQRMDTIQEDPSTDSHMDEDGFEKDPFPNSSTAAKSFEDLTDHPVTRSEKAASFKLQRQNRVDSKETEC
The depositor's hits bear a star. Most compounds without a hit are left out; they make up all but 4.3% or so of the library.

For COc1ccc(-c2nn(-c3ccccc3)cc2C(=O)N(C)CC(=O)Nc2cccc(F)c2)cc1 the results were FAS TE block 18.8, sPLA2-III inh -28.2, NR3A LBD binder 11.3*, ADAM10 inh 10.2 and ADAM17 inh 6.2.
`CC1CCCN(S(=O)(=O)c2ccc(C(=O)Nc3ccccc3-c3nc4ccccc4[nH]3)cc2)C1` (configuration not stated) gave FAS TE block 18.3, sPLA2-III inh 12.6, NR3A LBD binder 34.5*, ADAM10 inh 3.3 and ADAM17 inh -2.5.
Screening Oc1ccc(Nc2nc(-c3ccccc3)nc3ccccc23)cc1 returned FAS TE block 2.9 and NR3A LBD binder 41.7*.
`O=C(NCCc1ccncc1)Nc1ccc(Cl)c(Cl)c1` gave FAS TE block 10.0, sPLA2-III inh -9.0, NR3A LBD binder 18.0*, ADAM10 inh 3.3 and ADAM17 inh 0.0.
Screening Cc1c(C2Nc3ccccc3C(=O)N2O)cnn1C (configuration not stated) returned FAS TE block -2.3, sPLA2-III inh 1.2, NR3A LBD binder 611.1*, ADAM10 inh -15.5 and ADAM17 inh -0.2.
COc1cc(/C=N/NC(=O)c2cccc(S(=O)(=O)N3CCCC3)c2)ccc1O was read as FAS TE block -4.1, sPLA2-III inh -0.2, NR3A LBD binder 14.8*, ADAM10 inh 2.6 and ADAM17 inh -4.7.
For O=C(Nc1ccc2oc(-c3ccccc3Cl)nc2c1)c1cncc(Br)c1 the results were FAS TE block -3.4, sPLA2-III inh -3.1, NR3A LBD binder 11.6*, ADAM10 inh -3.1 and ADAM17 inh -3.9.
CCC[C@H]1[C@@H](OC(=O)NCc2ccc(C)o2)CC[C@@]23CCCN2C(=O)CCC[C@@H]13 was read as sPLA2-III inh -8.7, ADAM10 inh -1.1 and ADAM17 inh -2.1.
`Cc1ccc(NC(=O)c2ccccc2NS(=O)(=O)c2ccc(Cl)s2)cc1` gave FAS TE block 19.1, sPLA2-III inh -92.7, NR3A LBD binder 25.9*, ADAM10 inh 11.7 and ADAM17 inh 2.5.
Screening Cc1cn(-c2cc(NC(=O)c3ccc(C)c(Nc4nccc(-c5cccnc5)n4)c3)cc(C(F)(F)F)c2)cn1 returned sPLA2-III inh -2.3, ADAM10 inh -1.2 and ADAM17 inh -0.6.
`COc1ccc2cc(C(=O)Nc3ccccc3)sc(=O)c2c1OC` gave FAS TE block -6.0, sPLA2-III inh 9.3, NR3A LBD binder 21.9*, ADAM10 inh -0.2 and ADAM17 inh -3.0.
`CCN(CC)c1ccc(-c2nn3c(-c4ccc(C(C)(C)C)cc4)nnc3s2)cc1` gave sPLA2-III inh 2.1, ADAM10 inh -24.9 and ADAM17 inh -8.0.
O=C(Nc1nc2ccc3ccccc3c2s1)c1ccc(N2CCCCC2)c([N+](=O)[O-])c1 was read as FAS TE block 5.9, sPLA2-III inh -0.7, NR3A LBD binder 19.4*, ADAM10 inh -6.8 and ADAM17 inh -4.0.
COC(=O)C(=O)/C=C(\O)c1ccc(C)cc1 was read as FAS TE block -5.4, sPLA2-III inh 27.0*, NR3A LBD binder 2.2, ADAM10 inh -4.2 and ADAM17 inh -4.2.
Screening CCn1c2ccccc2c2cc(NC(=O)COC(=O)c3ccccc3O)ccc21 returned FAS TE block 8.3, sPLA2-III inh 10.8, NR3A LBD binder -2.2, ADAM10 inh 2.7 and ADAM17 inh -3.5.
Screening C[C@@H]1CCN(C2CC2)S(=O)(=O)c2ccc(N3CCC[C@H]3CO)cc2O1 returned sPLA2-III inh 4.4, ADAM10 inh -10.0 and ADAM17 inh -42.1.
`O=C(N/N=C/c1c[nH]c2ccccc12)c1ccn(Cc2ccc(Cl)cc2)n1` gave FAS TE block 16.7, sPLA2-III inh -9.1, NR3A LBD binder -0.4, ADAM10 inh 8.0 and ADAM17 inh -1.1.
`CN(CC(=O)Nc1ccc(Cl)cc1)c1ccc(S(=O)(=O)N2CCCCC2)cc1[N+](=O)[O-]` gave FAS TE block 37.8, sPLA2-III inh 11.2, NR3A LBD binder 10.8*, ADAM10 inh 4.6 and ADAM17 inh -3.5.
O=C(CSc1nc2[nH]ncc2c(=O)[nH]1)Nc1ccc(Cl)cc1 was read as FAS TE block -12.4, sPLA2-III inh -6.3, NR3A LBD binder 24.8*, ADAM10 inh 0.9 and ADAM17 inh 1.1.
For COc1ccccc1Nc1nc(-c2cccc([N+](=O)[O-])c2)cs1 the results were FAS TE block 46.0, sPLA2-III inh -0.8, NR3A LBD binder 32.5*, ADAM10 inh 12.1 and ADAM17 inh 2.7.
Screening COc1ccc(CC(=O)NC(CC(=O)O)c2cccc([N+](=O)[O-])c2)cc1 (configuration not stated) returned FAS TE block 3.1, sPLA2-III inh -5.6, NR3A LBD binder 0.0, ADAM10 inh 0.1 and ADAM17 inh -0.9.
O=C(C[n+]1cccc(/C=N/O)c1)N1CCCCCC1 was read as FAS TE block -14.2, sPLA2-III inh 3.4, NR3A LBD binder 0.6, ADAM10 inh 1.1 and ADAM17 inh 1.5.
`COC(=O)C1CN(Cc2cn(Cc3ccc(OC)cc3)nn2)CCS(=O)(=O)N1Cc1ccc(Cl)cc1` (configuration not stated) gave sPLA2-III inh 0.2, ADAM10 inh -1.2 and ADAM17 inh -1.1.
Screening O=C(CC(=O)c1ccccc1)Nc1cccc([N+](=O)[O-])c1 returned FAS TE block 31.0, sPLA2-III inh -3.0, ADAM10 inh -8.3 and ADAM17 inh -0.9.
CN(C)S(=O)(=O)c1ccc(C(=O)Nc2nc(-c3ccccc3)c(C(=O)c3ccccc3)s2)cc1 was read as FAS TE block 37.6, sPLA2-III inh -1.9, NR3A LBD binder 22.2*, ADAM10 inh 6.9 and ADAM17 inh 0.8.
For COc1cc(C2c3cc4c(cc3C3OC(=O)C2C3CO)OCO4)cc(OC)c1OC (configuration not stated) the results were FAS TE block -8.6, sPLA2-III inh 9.9, ADAM10 inh -1.9 and ADAM17 inh -5.8.
Screening CN(C)CCCNC(=S)NCC(c1ccc(Cl)cc1Cl)c1c[nH]c2ccccc12 (configuration not stated) returned FAS TE block 1.0, sPLA2-III inh 13.5, NR3A LBD binder -2.3, ADAM10 inh 5.6 and ADAM17 inh -1.6.
For COc1ccc(-n2c(COc3ccccc3)nnc2SCC(=O)Nc2ccc3c(c2)OCCO3)cc1 the results were sPLA2-III inh -43.0, ADAM10 inh 16.2 and ADAM17 inh 7.7.
`COc1ccccc1NC(=O)c1ccc(S(=O)(=O)N2CCCC(C)C2)cc1` (configuration not stated) gave FAS TE block 10.0, sPLA2-III inh -8.2, NR3A LBD binder 1.1, ADAM10 inh 9.1 and ADAM17 inh 1.8.
`CCOC(=O)C1=C(C)Nc2sc(C(=O)c3ccc(F)cc3)c(N)c2C1c1ccc(C(=O)OC)cc1` (configuration not stated) gave FAS TE block 19.4, sPLA2-III inh -11.5, NR3A LBD binder 13.1*, ADAM10 inh 9.5 and ADAM17 inh 5.8.
Screening CCOC(=O)Cn1cc(CN2CCS(=O)(=O)N(Cc3ccc(OC)cc3)C(C(=O)OC)C2)nn1 (configuration not stated) returned sPLA2-III inh 3.4, ADAM10 inh -8.6 and ADAM17 inh -3.0.
O=C1NC(=S)SC1=Cc1ccccc1Br was read as FAS TE block 11.1, sPLA2-III inh -20.9, NR3A LBD binder -1.9, ADAM10 inh 1.8 and ADAM17 inh 0.6.
N#Cc1ccc(Cn2ccc3ccc(-c4ccc5ccn(C(=O)C6CCCCC6)c5c4)cc32)cc1 was read as sPLA2-III inh 11.5, ADAM10 inh -27.0 and ADAM17 inh -10.2.

Assay outcomes from PubChem BioAssay.
